Results on 12 sequences are retold here after article PMC5700166.

Common to all, as to experiment: protein-binding microarray (PBM); PBM: ~300 nM protein, 6 mM HEPES pH 7.8, 80 mM KCl, 0.5 mM EDTA, 0.5 mM EGTA, 6% glycerol, 35 ng/ul poly-dIdC, 1% milk, 1 h, room temperature; Ap Aiptasia and Nv Nematostella (sea anemones) / Co Capsaspora / Aq Amphimedon (sponge) / Dm Drosophila / Hu human; RHD is the Rel homology domain; high values mean tight binding
Common to all, as to details: dsDNA, one strand shown

The target in one assay is T1, GST-Ap-NF-kB RHD (Exaiptasia pallida (Aiptasia), UniProt A0A913YAJ5 2-422).
T1 sequence: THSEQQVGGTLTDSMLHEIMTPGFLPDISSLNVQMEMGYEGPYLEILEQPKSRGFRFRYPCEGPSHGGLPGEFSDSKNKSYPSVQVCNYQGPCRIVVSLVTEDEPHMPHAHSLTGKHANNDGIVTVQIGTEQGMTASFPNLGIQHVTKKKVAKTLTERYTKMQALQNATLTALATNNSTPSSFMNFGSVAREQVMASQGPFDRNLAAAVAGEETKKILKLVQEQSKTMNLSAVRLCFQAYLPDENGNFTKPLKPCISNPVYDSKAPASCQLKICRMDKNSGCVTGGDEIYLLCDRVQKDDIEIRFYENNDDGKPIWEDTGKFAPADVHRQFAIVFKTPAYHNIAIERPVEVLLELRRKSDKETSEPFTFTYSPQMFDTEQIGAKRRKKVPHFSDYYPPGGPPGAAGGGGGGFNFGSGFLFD

Assay [1] deals with T2, GST-Nv-NF-kB (Cys allele) (Nematostella vectensis, UniProt E5G601 2-411).
T2 sequence: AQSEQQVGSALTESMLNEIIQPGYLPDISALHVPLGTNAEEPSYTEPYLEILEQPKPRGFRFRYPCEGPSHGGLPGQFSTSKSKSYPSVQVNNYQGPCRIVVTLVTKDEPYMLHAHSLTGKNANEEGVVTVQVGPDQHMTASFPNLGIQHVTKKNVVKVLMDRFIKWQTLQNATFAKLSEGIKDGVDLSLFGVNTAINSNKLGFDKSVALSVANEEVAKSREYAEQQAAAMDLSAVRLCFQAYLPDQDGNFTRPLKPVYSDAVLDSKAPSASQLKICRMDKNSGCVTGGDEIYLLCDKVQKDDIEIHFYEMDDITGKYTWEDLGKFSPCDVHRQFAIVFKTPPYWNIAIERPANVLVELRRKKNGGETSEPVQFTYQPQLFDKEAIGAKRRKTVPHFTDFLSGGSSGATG

In assay [2] the target is T3, GST-Nv-NF-kB (Ser allele) (Nematostella vectensis, UniProt A7UNT2 2-411).
T3 sequence: T2 sequence with Q21R, C66S, S207N, E215Q, V217A, E225K, A268E, D399E

The next assay addresses T4, GST-Co-NF-kB (Capsaspora owczarzaki, UniProt F1ARL5 200-546).
T4 sequence: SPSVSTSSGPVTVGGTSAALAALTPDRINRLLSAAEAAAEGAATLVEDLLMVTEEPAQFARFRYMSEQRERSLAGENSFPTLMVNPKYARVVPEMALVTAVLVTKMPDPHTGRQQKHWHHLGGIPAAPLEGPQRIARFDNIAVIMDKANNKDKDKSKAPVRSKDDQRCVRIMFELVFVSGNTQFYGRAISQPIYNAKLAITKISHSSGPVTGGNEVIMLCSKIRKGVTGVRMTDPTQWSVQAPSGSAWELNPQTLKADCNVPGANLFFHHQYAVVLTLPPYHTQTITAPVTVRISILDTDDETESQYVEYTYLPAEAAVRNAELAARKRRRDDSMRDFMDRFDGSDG

A further assay has as its target T5, GST-Dm-Relish (Drosophila melanogaster, UniProt Q94527 99-473).
T5 sequence: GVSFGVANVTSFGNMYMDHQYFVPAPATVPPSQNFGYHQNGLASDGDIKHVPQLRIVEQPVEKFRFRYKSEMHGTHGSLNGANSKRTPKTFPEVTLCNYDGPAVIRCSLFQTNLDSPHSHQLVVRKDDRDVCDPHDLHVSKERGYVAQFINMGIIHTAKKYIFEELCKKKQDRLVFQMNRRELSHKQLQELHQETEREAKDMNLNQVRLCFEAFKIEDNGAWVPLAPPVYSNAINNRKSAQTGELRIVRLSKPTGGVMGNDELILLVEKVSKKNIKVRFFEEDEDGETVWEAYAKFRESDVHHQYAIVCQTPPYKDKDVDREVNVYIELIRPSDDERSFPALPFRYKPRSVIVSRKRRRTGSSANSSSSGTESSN

In another assay the target is T6, GST-Aq-NF-kB (Amphimedon queenslandica, UniProt A9Y5G7 2-389).
T6 sequence: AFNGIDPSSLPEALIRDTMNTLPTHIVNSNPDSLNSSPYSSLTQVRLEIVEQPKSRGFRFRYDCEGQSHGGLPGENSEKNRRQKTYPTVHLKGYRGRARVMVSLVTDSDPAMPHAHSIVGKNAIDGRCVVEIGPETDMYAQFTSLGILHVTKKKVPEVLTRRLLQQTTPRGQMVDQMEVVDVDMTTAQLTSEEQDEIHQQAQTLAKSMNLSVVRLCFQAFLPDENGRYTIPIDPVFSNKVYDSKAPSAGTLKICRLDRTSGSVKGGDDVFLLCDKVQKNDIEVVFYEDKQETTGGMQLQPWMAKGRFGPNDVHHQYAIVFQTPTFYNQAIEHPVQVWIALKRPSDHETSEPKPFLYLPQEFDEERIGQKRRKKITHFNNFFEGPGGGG

The next assay concerns the target GST-Hu-p50 (Homo sapiens, UniProt P19838 7-356).

Residue numbers refer to the chain shown, from its start.

Chain of GST-Hu-p50 (P19838 7-356): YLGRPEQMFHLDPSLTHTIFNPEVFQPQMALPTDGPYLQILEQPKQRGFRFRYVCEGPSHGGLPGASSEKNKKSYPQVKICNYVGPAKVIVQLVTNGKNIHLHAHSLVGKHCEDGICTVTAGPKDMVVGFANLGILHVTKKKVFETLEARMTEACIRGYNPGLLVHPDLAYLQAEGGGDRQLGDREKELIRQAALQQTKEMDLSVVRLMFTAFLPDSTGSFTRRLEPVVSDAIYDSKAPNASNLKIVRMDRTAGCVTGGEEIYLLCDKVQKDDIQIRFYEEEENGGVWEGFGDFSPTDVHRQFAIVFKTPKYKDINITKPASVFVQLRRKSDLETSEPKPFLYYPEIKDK

Turning to “CCGATTAACATCACGGGAGTCCCTGATGTTAATCGGGTCTTGATTCGCTTGACGCTGCTG”, the binding signal with GST-Ap-NF-kB RHD was determined as 5.38 z-score; in assay [1] it was 3.94 z-score; in assay [2] it was 4.12 z-score; with GST-Co-NF-kB, 1.57 z-score; with GST-Dm-Relish it was 8.97 z-score; with GST-Aq-NF-kB it was 5.18 z-score. Besides, the binding signal in the assay with GST-Hu-p50 amounted to 3.45 z-score.

As for “CCGATTAACATCAGAGCTTCCCCTGATGTTAATCGGGTCTTGATTCGCTTGACGCTGCTG”, the binding signal is 4.5 z-score in the assay with GST-Ap-NF-kB RHD; 5.06 z-score in assay [1]; 5.75 z-score in assay [2]; 4.37 z-score with GST-Co-NF-kB; 3.56 z-score in the assay with GST-Dm-Relish; 4.57 z-score in the assay with GST-Aq-NF-kB. The binding signal in the assay with GST-Hu-p50 came out at 4.17 z-score.

As to “CCGATTAACATCACGGGGAAATCTGATGTTAATCGGGTCTTGATTCGCTTGACGCTGCTG”, the binding signal with GST-Ap-NF-kB RHD stood at 7.76 z-score; in assay [1], 8.56 z-score; in assay [2], 10.6 z-score; with GST-Co-NF-kB it was 10.1 z-score; with GST-Dm-Relish, 6.19 z-score; with GST-Aq-NF-kB, 6.37 z-score. The binding signal with GST-Hu-p50 turned out to be 6.25 z-score.

“CCGATTAACATCAAGGGGGAGATTGATGTTAATCGGGTCTTGATTCGCTTGACGCTGCTG”: the binding signal with GST-Ap-NF-kB RHD was found to be 6.99 z-score; in assay [1] it was 6.09 z-score; in assay [2], 7.57 z-score; with GST-Co-NF-kB it was 7.21 z-score; with GST-Dm-Relish it was 3.01 z-score; with GST-Aq-NF-kB, 5.27 z-score. In the assay with GST-Hu-p50, this sequence displayed a binding signal of 7.18 z-score.

Consider “CCGATTAACATCAGGGTTTTACCTGATGTTAATCGGGTCTTGATTCGCTTGACGCTGCTG”, for which the binding signal was 2.62 z-score with GST-Ap-NF-kB RHD; 3.71 z-score in assay [1]; 4.37 z-score in assay [2]; 2.01 z-score in the assay with GST-Co-NF-kB; 6.46 z-score with GST-Dm-Relish; 6.12 z-score in the assay with GST-Aq-NF-kB. The same sequence registered a binding signal with GST-Hu-p50 of 3.39 z-score.

Turning to “CCGATTAACATCAGGGGGGTAGATGATGTTAATCGGGTCTTGATTCGCTTGACGCTGCTG”, the binding signal worked out at 4.07 z-score with GST-Ap-NF-kB RHD; 3.34 z-score in assay [1]; 3.24 z-score in assay [2]; 5.47 z-score with GST-Co-NF-kB; 3.11 z-score with GST-Dm-Relish; 3.59 z-score in the assay with GST-Aq-NF-kB. The same sequence returned a binding signal with GST-Hu-p50 of 3.2 z-score.

As to “CCGATTAACATCAACAAATTCCCTGATGTTAATCGGGTCTTGATTCGCTTGACGCTGCTG”, the binding signal in the assay with GST-Ap-NF-kB RHD worked out at 3.83 z-score; in assay [1] it was 5.69 z-score; in assay [2], 6.87 z-score; with GST-Co-NF-kB it was 4.16 z-score; with GST-Dm-Relish it was 5.03 z-score; with GST-Aq-NF-kB it was 4.44 z-score. The sequence further registered a binding signal in the assay with GST-Hu-p50 of 4.56 z-score.

In the case of “CCGATTAACATCAGGAAACCCCCTGATGTTAATCGGGTCTTGATTCGCTTGACGCTGCTG”, the binding signal in the assay with GST-Ap-NF-kB RHD was found to be 11.2 z-score; in assay [1], 10.1 z-score; in assay [2] it was 9.07 z-score; in the assay with GST-Co-NF-kB, 3.13 z-score; with GST-Dm-Relish it was 10.1 z-score; with GST-Aq-NF-kB, 10.5 z-score. The sequence further had a binding signal in the assay with GST-Hu-p50 of 8.19 z-score.

On to “CCGATTAACATCAGGGTAATACCTGATGTTAATCGGGTCTTGATTCGCTTGACGCTGCTG”, for which the binding signal came to 4.26 z-score with GST-Ap-NF-kB RHD; 5.72 z-score in assay [1]; 3.69 z-score in assay [2]; 2.23 z-score in the assay with GST-Co-NF-kB; 3.92 z-score with GST-Dm-Relish; 7.45 z-score with GST-Aq-NF-kB. Besides, in the assay with GST-Hu-p50, the binding signal came out at 2.82 z-score.

For “CCGATTAACATCAAGGGGGAAACTGATGTTAATCGGGTCTTGATTCGCTTGACGCTGCTG”, the binding signal amounted to 7.59 z-score with GST-Ap-NF-kB RHD; 7.46 z-score in assay [1]; 9.77 z-score in assay [2]; 8.9 z-score with GST-Co-NF-kB; 4.03 z-score with GST-Dm-Relish; 5.71 z-score in the assay with GST-Aq-NF-kB. Also, in the assay with GST-Hu-p50, the binding signal was 7.63 z-score.

Regarding “CCGATTAACATCAGGGAACACCCTGATGTTAATCGGGTCTTGATTCGCTTGACGCTGCTG”, the binding signal in the assay with GST-Ap-NF-kB RHD was 5.03 z-score; in assay [1], 4.73 z-score; in assay [2], 1.87 z-score; with GST-Co-NF-kB, 2.35 z-score; in the assay with GST-Dm-Relish it was 8.18 z-score; with GST-Aq-NF-kB, 7.15 z-score. The sequence further showed a binding signal with GST-Hu-p50 of 3.05 z-score.

For the sequence “CCGATTAACATCAAACATTCCCCTGATGTTAATCGGGTCTTGATTCGCTTGACGCTGCTG”, the binding signal stood at 6.81 z-score in the assay with GST-Ap-NF-kB RHD; 9.14 z-score in assay [1]; 9.23 z-score in assay [2]; 7.01 z-score in the assay with GST-Co-NF-kB; 4.9 z-score with GST-Dm-Relish; 6.75 z-score with GST-Aq-NF-kB. Also, the binding signal with GST-Hu-p50 was determined as 5.95 z-score.
